From PubChem BioAssay
Shown are actives, neighbours in structure and some others; about 0.84% of the full set was active somewhere.
PPARg SRC-1 ag – agonists of human PPARgamma SRC-1 coactivator recruitment. 200,000 tested, 0.41% active. activation, % at 8 µM. P37231. PPARgamma-SRC-1 coactivator recruitment biochemical assay; in the data active = activation above about 19%
Target sequence (P37231 whole entry, looked up): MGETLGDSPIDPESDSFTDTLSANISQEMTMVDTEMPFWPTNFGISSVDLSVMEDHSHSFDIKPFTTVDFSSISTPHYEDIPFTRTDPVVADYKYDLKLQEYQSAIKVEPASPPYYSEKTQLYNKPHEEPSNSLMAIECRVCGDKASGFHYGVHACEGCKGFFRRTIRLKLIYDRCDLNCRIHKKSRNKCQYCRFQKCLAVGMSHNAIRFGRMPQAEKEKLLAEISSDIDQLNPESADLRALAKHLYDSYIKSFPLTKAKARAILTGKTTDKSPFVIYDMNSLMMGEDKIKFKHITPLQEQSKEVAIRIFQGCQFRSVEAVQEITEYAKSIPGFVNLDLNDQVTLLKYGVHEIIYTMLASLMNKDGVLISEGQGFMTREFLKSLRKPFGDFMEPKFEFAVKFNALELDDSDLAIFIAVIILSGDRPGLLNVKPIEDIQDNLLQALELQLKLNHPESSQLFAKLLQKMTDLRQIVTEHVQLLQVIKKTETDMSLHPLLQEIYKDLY
PPARg SRC3 recr – PPARgamma-driven SRC-3 recruitment agonism; AID 731; activation, % at 8 µM; 200,000 tested, 0.26% active; P37231; biochemical PPARgamma/SRC-3 coactivator recruitment assay; in the data active = activation above about 23%
SRC2 TRFRET art – TR-FRET artefact, counter-screen to PPARgamma/SRC-2 agonist assay. active compounds read high. TR-FRET ratio at 8 µM. 200,000 tested, 0.4% active
SRC1 TRFRET art – flags TR-FRET format artefacts in PPARgamma SRC-1 recruitment agonist screen; TR-FRET detection artefact counter-screen, emission ratio; active compounds read high; AID 1051; TR-FRET ratio at 8 µM; 99,000 tested, 0.34% active; in the data active = TR-FRET ratio above about 2300
PPARg SRC2 recr – PPARgamma-driven SRC-2 recruitment agonism | P37231 | PPARgamma LBD-SRC-2 recruitment, biochemical | activation, % at 8 µM | 200,000 tested, 0.34% active; in the data active = activation above about 22%
SRC3 TRFRET art – counter-screen for PPARgamma SRC-3 recruitment agonists: TR-FRET artefact; PPARgamma/SRC-3 format; active compounds read high; TR-FRET ratio at 8 µM; AID 1048; 99,000 tested, 0.39% active
Numbers stand for hits; . = inactive; / = not tested or not shown; + = active, no number. Cut-off read from the data, not from the text of the source, unless noted: active = TR-FRET ratio above about 2000; inactive = the rest.

SMILES	PPARg SRC-1 ag	PPARg SRC3 recr	SRC2 TRFRET art	SRC1 TRFRET art	PPARg SRC2 recr	SRC3 TRFRET art
FC(F)(F)c1nc(=S)c2ccccc2[nH]1	22.6	.	2366	2370	26.6	2198
COc1ccc(-c2cc(C(F)F)n3ncc(C(=O)N4CCCc5ccccc54)c3n2)cc1	.	26	.	.	.	.
CC1C(Br)C(=O)NC(=O)N1Cc1ccccc1 (stereo not drawn)	21	.	.	.	.	.
O=C(CSc1cn(Cc2ccccc2)c2ccccc12)Nc1nccs1	.	.	3013	/	.	/
Cc1onc(-c2ccccc2Cl)c1C(=O)Nc1nn[nH]n1	.	.	.	.	.	.
Cc1c(C(=O)Nc2ccncc2)sc2nc(-c3ccc(F)cc3)cn12	.	.	1995	.	.	2105
COc1cc(-c2nc(-c3ccccc3)c(-c3cccs3)[nH]2)cc(OC)c1OC	.	.	.	/	.	/
COc1cc2[nH]c(=S)n(NC(=O)c3ccccc3)c(=O)c2cc1OC	.	.	2013	/	.	/
Cc1ccc(C2C(C#N)=C(N)SC(N)=C2C#N)o1	19.2	.	2112	/	23.4	/
Cc1ccc(-n2c(N)c(C(=O)N3CCN(C)CC3)sc2=S)cc1	.	30	.	/	.	/
COc1cccc(C(=O)Nc2nc(-c3ccc(S(=O)(=O)N4CCOCC4)cc3)cs2)c1	.	.	2385	/	.	/
COc1ccc(N2C(=O)c3ccccc3NC2c2ccc(OC)c(COc3ccccn3)c2)cc1 (stereo not drawn)	.	.	.	.	.	.
COC(=O)c1ccc(COC(=O)c2ccc(SC)cc2OC)cc1	.	.	.	.	.	.
O=C(NCc1ccc(F)cc1)c1cnn2ccccc12	.	.	.	/	.	/
CC(=O)Nc1ccc(-c2nnc(SCC(=O)c3ccc4c(c3)Cc3ccccc3-4)n2C)cc1	.	.	2129	/	.	/
COc1ccc(-c2cc(=O)c3ccccc3s2)cc1	.	.	.	/	.	/
CC(C)CSC1=NSC2=NC(=O)/C(=C\c3coc4ccccc4c3=O)C(=N)N12	.	.	.	.	.	.
CCS(=O)(=O)N1CCN(c2nc(-c3ccccc3)cs2)CC1	.	.	.	.	.	2121
CCOC(=O)Cn1c(=NC(=O)c2sc3ccccc3c2Cl)sc2cc(S(N)(=O)=O)ccc21	.	+	.	.	.	5980
Cc1ccc(C(=O)NCCc2ccc(S(=O)(=O)N3CCCC3)cc2)cc1	.	.	.	.	.	.
CCCn1cc(SCC(=O)Nc2ccc3c(c2)OCO3)c2ccccc21	.	.	.	/	.	/
CC1CCCN(CCCOc2ccccc2-c2ccccc2)C1 (stereo not drawn)	.	.	.	.	.	.
O=C(O)c1ccc(N2C(=O)/C(=C/C=C/c3ccccc3)SC2=S)cc1	.	.	.	.	.	.
COC(=O)c1ccccc1NC(=O)c1cc(-c2ccc(O)cc2)on1	34.6	.	.	/	.	/
O=C(COC(=O)c1ccccc1O)Nc1ncc(Cl)cc1Cl	.	.	.	.	.	.
SMILES	PPARg SRC-1 ag	PPARg SRC3 recr	SRC2 TRFRET art	SRC1 TRFRET art	PPARg SRC2 recr	SRC3 TRFRET art
O=C(c1cnn2c(C(F)F)cc(-c3ccccc3)nc12)N1CCCc2ccccc21	.	.	.	/	.	/
Cc1cccc(N2C(=O)CC(Sc3nc(C)cc(C)n3)C2=O)c1 (stereo not drawn)	.	.	.	/	.	/
O=C(Nc1ccc(Cl)cc1)N1CCCN(Cc2ccccc2F)C1	.	.	.	/	.	/
Cc1cccn2c(=O)c3cc(C(=O)NCC4CCCO4)c(=N)n(Cc4cccnc4)c3nc12 (stereo not drawn)	.	.	.	2542	.	.
Cc1onc(-c2ccccc2)c1C(=O)Nc1nc(-c2ccccc2)cs1	.	.	2194	/	.	/
CC1=NN(C(=O)Cn2ccc([N+](=O)[O-])n2)C(O)(C(F)(F)F)C1 (stereo not drawn)	.	.	.	.	23	.
O=C(COC(=O)c1cccc(S(=O)(=O)N2CCOCC2)c1)Nc1nc(-c2ccccc2Cl)cs1	.	.	.	/	.	/
FC(F)(F)c1nnc2ccc(NCc3ccccc3)nn12	.	.	.	.	.	.
CCOc1ccc2c(c1)nc(SCC(=O)c1cccs1)n2C	.	.	.	/	.	/
Cc1nnc(SCC(=O)c2ccc(Cl)cc2)s1	.	.	.	.	.	.
COc1ccc(CN2C(=O)c3ccccc3C2C(=O)NC2CCCCCC2)c(OC)c1 (stereo not drawn)	.	.	.	.	.	.
COC(=O)CSc1nc2cc3c(cc2cc1C#N)OCO3	80.6	.	.	/	.	/
O=C(CSc1ccc2ccccc2c1Br)Nc1cccc(S(=O)(=O)NC2=NCCCCC2)c1	.	.	.	.	.	2200
COc1ccccc1OCC(=O)N/N=C1/SCC(=O)N1Cc1ccccc1	.	.	.	/	.	/
COC(=O)c1[nH]c2cc(OC)c(OC)cc2c1NC(=O)Oc1ccccc1	.	28	.	/	.	/
CN(C)c1ccc(N=C/C=C2\N(C)c3ccccc3C2(C)C)cc1	.	27.9	.	/	.	/
CCc1nc(CN2CCCC(C(=O)c3ccc4c5c(cccc35)CC4)C2)c(C)[nH]1 (stereo not drawn)	.	.	.	.	.	.
COc1cc(OC)cc(C(=O)N=c2sc3ccccc3n2C)c1	.	.	.	.	.	.
Cc1nc(SCC(=O)Nc2ccc(F)cc2)c2oc3ccccc3c2n1	30	.	.	/	.	/
O=C(COC(=O)c1ccco1)NCc1ccc(F)cc1	.	.	.	.	.	.
CCCCNC(=O)CSc1nc2ccccc2n1S(=O)(=O)c1ccc(Cl)cc1	.	.	.	.	.	.
COc1ccc(N2C(=O)c3ccccc3NC2c2ccc(OC)c(CSc3ccccn3)c2)cc1 (stereo not drawn)	.	.	2247	/	.	/
Cc1ccc(CSc2nc3c(cc2C#N)CCC3)cc1	30.3	.	.	/	.	/
O=C(C1CCCN(S(=O)(=O)c2cccc3cccnc23)C1)N1CCN(c2ccc(F)cc2)CC1 (stereo not drawn)	.	.	.	/	.	/
COC(=O)c1nnn(-c2nc(N3CCOCC3)nc(N3CCOCC3)n2)c1C	.	.	.	.	.	.
SMILES	PPARg SRC-1 ag	PPARg SRC3 recr	SRC2 TRFRET art	SRC1 TRFRET art	PPARg SRC2 recr	SRC3 TRFRET art
CC(=O)c1cccc(NC(=O)/C(=C\c2cccnc2)NC(=O)c2ccco2)c1	.	.	.	.	.	.
COc1ccc(C2CC(c3ccccc3)=NN2C(=O)COC(=O)c2cc(S(=O)(=O)N3CCOCC3)ccc2Cl)cc1 (stereo not drawn)	.	.	2080	.	.	.
CC(=O)NC1=NC(=O)/C(=C/c2cc(C)n(-c3cccc(C(=O)O)c3)c2C)S1	.	.	.	.	.	.
CC(=O)c1sc(Nc2ccc(C)cc2)nc1C	.	.	.	.	.	.
CCN(CC)S(=O)(=O)c1cccc(-c2nnc(SC(C)C#N)n2Cc2ccccc2)c1 (stereo not drawn)	.	.	.	.	.	.
O=C(CSc1nc2cccnc2n1Cc1ccccc1)NCc1ccco1	34	.	.	/	.	/
